In PubChem BioAssay (EPA / NIEHS):
Several values for one entry are separate records, joined by “and”; a condition that tells them apart may be missing. Identical values can stand only once. Records with an inconclusive call do not appear. Activity calls are given as the source filed them. How the source made its calls, unless noted: active means hit-call score of the fitted dose curve at least 0.9, where 1 is the maximum; inactive means score below 0.9.

Tests used:
[1] = CCTE_Shafer_MEA_dev_interburst_interval_mean: CCTE's Neural Network Formation Assay for Mean Interburst Interval, Shafer Lab (AID 2284046);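 further: well-mean interburst interval of bursting electrodes as AUC over four recording days; curve fitted for decrease in interburst interval relative to DMSO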
Procedure, shortened: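 Rat cortical neurons, 1.5 x 10^5 cells/well, 48-well MEA; compound from day 0 through DIV 12, media and treatment renewed DIV 5/9. Recordings DIV 5, 7, 9, 12; well-mean interburst interval → trapezoidal AUC, loss direction vs DMSO.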

[2] = CCTE_Shafer_MEA_dev_network_spike_number: CCTE's Neural Network Formation Assay for Number of Network Spikes, Shafer Lab (AID 2284048);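 further: synchronized bursts across electrodes counted on days 5 7 9 12 and integrated as AUC; fit as a loss of signal meaning fewer network spikes than DMSO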
Procedure, shortened: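 Rat cortical primary cultures on 48-well MEA (16 electrodes/well); continuous exposure DIV 0–12, full medium and treatment exchange DIV 5, 9. Readout: network spike count, AxIS adaptive detection, recordings DIV 5/7/9/12 collapsed to AUC; loss-of-signal fit, DMSO baseline.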

[3] = CCTE_Shafer_MEA_dev_network_spike_peak: CCTE's Neural Network Formation Assay for Mean Number of Electrodes in Network Spike, Shafer Lab (AID 2284049);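 further: fitted for loss of signal meaning fewer electrodes in network spikes than DMSO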
Procedure, shortened: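 Network-spike peak electrode count from recordings on days 5, 7, 9 and 12 was combined as trapezoidal area under the curve. Rat cortical cultures were treated continuously from plating, with compound renewed at each feed (DIV 5, 9); fits versus DMSO.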

[4] = CCTE_Shafer_MEA_dev_spike_duration_mean: CCTE's Neural Network Formation Assay for Mean Spike Duration, Shafer Lab (AID 2284051);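 further: mean network spike duration pooled as area under curve over DIV 5 to 12 recordings; potency for a decrease in mean network spike duration versus DMSO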
Procedure, shortened: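 Rat cortical primary cultures, 48-well MEA (16 electrodes/well); compound from plating, renewed DIV 5, 9. Network spike duration (AxIS adaptive detector) recorded DIV 5/7/9/12, combined as trapezoidal AUC; loss direction vs DMSO.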

[5] = CCTE_Shafer_MEA_dev_network_spike_duration_std: CCTE's Neural Network Formation Assay for Standard Deviation of Network Spike Duration, Shafer Lab (AID 2284052);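 further: area under curve of spike duration SD across recording days 5 to 12; hits are decreases in network spike duration SD versus DMSO vehicle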
Procedure, shortened: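 Rat cortical cultures, 1.5 x 10^5 cells/well, exposed continuously from plating to DIV 12 with media/compound renewal at DIV 5, 9. Spontaneous activity recorded DIV 5/7/9/12, AxIS adaptive spike detector; AUC across days; negative direction vs DMSO.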

[6] = CCTE_Shafer_MEA_dev_per_network_spike_spike_number_mean: CCTE's Neural Network Formation Assay for Mean Number of Spikes in a Network Spike, Shafer Lab (AID 2284053);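 further: fitted as decrease in spikes per network spike relative to DMSO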
Procedure, shortened: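 Rat cortical primary cultures on 48-well MEA; compound from day 0, re-dosed with full media change DIV 5, 9. Recorded DIV 5, 7, 9, 12; spikes in 0.05 s window at network-spike peak ÷ total network spikes; AUC; loss vs DMSO.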

[7] = CCTE_Shafer_MEA_dev_per_network_spike_spike_percent: CCTE's Neural Network Formation Assay for Percent of Spikes in a Network Spike, Shafer Lab (AID 2284054)
Procedure, shortened: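 Read-out: percent of spikes falling in a 0.05 s window at network-spike peak, from spontaneous MEA recordings on days 5, 7, 9 and 12; trapezoidal AUC; loss of signal versus DMSO. Rat cortical cultures, compound present throughout.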

[8] = CCTE_Shafer_MEA_dev_LDH: CCTE's Lactate Dehydrogenase Assay for Cytotoxicity in the Neural Network Formation Assay, Shafer Lab (AID 2284068; active means hit-call score of the fitted dose curve at least 0.9, where 1 is the maximum;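 further: exposure for twelve days from plating with re-dosing on DIV 5 and 9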)
Procedure, shortened: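 Rat cortical primary neurons, MEA culture; dosing day 0–12, full medium plus compound exchange DIV 5, 9. Read-out: LDH enzyme activity, spectrophotometric. DMSO = negative control/baseline; signal loss → cytotoxicity.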

[9] = UKN5_HCS_SBAD2_neurite_outgrowth: University of Konstanz (UKN) Leist Lab Neurite Outgrowth Assay in human iPSC-derived immature Dorsal Root Ganglia Neurons (UKN5) (AID 2284070); settings: actives raise or lower the signal
Procedure, shortened: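 Thaw, seed on Matrigel (100.000 cells/cm2), dose 1 h later; at 23 h live-stain with H-33342 and calcein-AM for 60 min; image at 24 h. Neurite area fitted bidirectionally vs DMSO.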

[10] = CCTE_Shafer_MEA_dev_AB: CCTE's Alamar Blue Assay for Cytotoxicity in the Neural Network Formation Assay, Shafer Lab (AID 2284083; active means hit-call score of the fitted dose curve at least 0.9, where 1 is the maximum;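 further: resazurin reduction fluorescence as viability of cultured neurons; twelve days of exposure from plating with re-dosing on DIV 5 and 9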)
Procedure, shortened: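 Rat cortical primary cultures, 1.5 x 10^5 cells/well on MEA; continuous compound exposure over 12 days of network development, re-dosed with full medium change DIV 5 and 9. Alamar Blue fluorescence; loss of signal = cytotoxicity vs DMSO baseline.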

[11] = CCTE_Shafer_MEA_dev_mutual_information_norm: CCTE's Neural Network Formation Assay for Mutual Information Normalization, Shafer Lab (AID 2284091);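 further: mutual information between electrodes summarised as area under curve across four recording days; potency is for a decrease in mutual information relative to DMSO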
Procedure, shortened: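 Neurons from rat cortex were seeded at 1.5 x 10^5 cells/well onto PEI-coated MEAs in a laminin drop, then exposed to compound from day 0 for twelve days. Network recordings on four days gave mutual information, summarised by AUC relative to DMSO.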

[12] = CCTE_Shafer_MEA_dev_correlation_coefficient_mean: CCTE's Neural Network Formation Assay for Mean Correlation Coefficient, Shafer Lab (AID 2284093);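 further: well mean pairwise spike train correlation integrated as AUC over recording days 5 to 12; potency fitted for loss of correlation relative to DMSO vehicle wells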
Procedure, shortened: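 Rat cortical cultures, 1.5 x 10^5 cells/well, dosed from day 0 for 12 days. Spontaneous spikes recorded DIV 5/7/9/12; electrode-pair correlation coefficients averaged, AUC taken. Fit in loss direction vs DMSO.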

[13] = UKN4_HCS_LUHMES_neurite_outgrowth: University of Konstanz (UKN) Leist Lab Neurite Outgrowth Assay in human LUHMES cells (UKN4) (AID 2284206); settings: actives raise or lower the signal
Procedure, shortened: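 Human LUHMES cells were differentiated for two days, replated and treated with chemicals for 24 h. Neurite outgrowth was quantified as calcein-stained neurite area by HCS imaging, fitted bidirectionally relative to DMSO.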

[14] = IUF_NPC1b_proliferation_BrdU_72hr: Leibniz Research Institute for Environmental Medicine (IUF) 72-hour Neural Progenitor Cell Bromodeoxyuridine (BrdU) Proliferation Assay (NPC1b) (AID 2284207)
Procedure, shortened: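 Luminescent BrdU ELISA measured DNA synthesis during the last 16 h of a 72 h exposure of primary human neural progenitor spheres grown with EGF and FGF. Signal was fitted relative to DMSO controls.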

[15] = CCTE_Mundy_HCI_Cortical_Synap_Neur_Matur_NeuriteSpotCountPerNeuriteLength: CCTE's Synaptogenesis and Neurite Maturation Assay in rat cortical cells for Neurite Spot Count per Neurite Length, Mundy Lab (AID 2284210)
Procedure, shortened: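 Read-out: synaptophysin puncta counted along MAP2-stained neurites, normalised to neurite length, by automated high-content imaging. Rat cortical cells; AraC DIV 5; chemical dosing DIV 7; termination DIV 12. DMSO baseline.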

[16] = CCTE_Mundy_HCI_Cortical_NOG_NeuriteCount: CCTE's Neurite Outgrowth Assay in rat cortical cells for Neurite Count, Mundy Lab (AID 2284212);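 further: cells fixed about two days after chemical exposure began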
Procedure, shortened: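 Rat cortical primary cells; compound added 2 h post-plating, 1/10 dilution of working solution. Anti-betaIII-tubulin/AF488 ICC; ArrayScan neurite count vs DMSO.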

[17] = CCTE_Mundy_HCI_Cortical_NOG_NeuriteLength: CCTE's Neurite Outgrowth Assay in rat cortical cells for Neurite Length, Mundy Lab (AID 2284213);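 further: neurites imaged about 48 to 50 h after chemical exposure began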
Procedure, shortened: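 First, rat primary cortical cells were plated and, 2 h later, given test chemical as a 1/10 dilution. Finally, βIII-tubulin immunostaining enabled automated imaging of neurite length.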

Measured: AC50

[CH3][Hg][Cl]
active: [1] 340 nM | [2] 86.7 nM | [3] 356 nM | [4] 275 nM | [5] 164 nM | [6] 536 nM | [7] 309 nM | [8] 182 nM | [9] 636 nM | [10] 283 nM | [11] 134 nM | [12] 306 nM | [13] 164 nM | [14] 906 nM and 968 nM | [15] 881 nM | [16] 493 nM | [17] 222 nM and 316 nM
